From PubChem BioAssay
Calls of active or inactive are those of the source. Unless noted, no rule for the calls is given here.

Key:
[1] = HepG2 liver cancer cell viability effects, profiling panel, resazurin fluorescence, 24 h, PK04 Diversity Set (AID 1172); settings: higher = more signal
[2] = basal S. cerevisiae growth modulation, no modifier, primary screen, OD600, strain BY4716, 24 h, basal condition (AID 1173); settings: OD600, 24 h, higher = more signal, called active from +8 up or from −8 down
[3] = MM1S myeloma cell viability, profiling panel, resazurin fluorescence, basal, 24 h, PK04 Diversity Set (AID 1174); settings: higher = more signal, called active from +8 up or from −8 down;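 also: MM1S multiple myeloma cell line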
[4] = biological target: Dihydroorotate dehydrogenase (quinone), mitochondrial (Plasmodium falciparum (isolate 3D7)) (UniProt Q08210); assay: PfDHODH enzyme inhibitors, primary screen, biochemical, C-terminal His tag, absorbance 600 nm (AID 1175); settings: DCIP absorbance 600 nm, higher = more signal, called active from +8 up or from −8 down;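 also: recombinant parasite enzyme with a five histidine tag at its C terminus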
[5] = P. aeruginosa biofilm formation inhibitors, primary screen, strain PAO1, LB-PBS medium, absorbance 600 nm (AID 1176); settings: P. aeruginosa PAO1 growth/biofilm, A600, 12 h; higher = more signal
[6] = S. cerevisiae RM11-1a growth modifiers, primary screen, strain RM11-1a, OD600, basal, 24 h (AID 1177); settings: OD600, 24 h, higher = more signal, called active from +8 up or from −8 down;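 also: cultures grown under basal conditions with no added stressor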
[7] = E. coli acrAB mutant growth effects, primary screen, E. coli filamentation inducers, strain DRC39, OD650, 24 h (AID 1178); settings: higher = more signal, called active from +8 up or from −8 down;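 also: growth measured as culture turbidity by optical density at 650 nm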
[8] = E. coli acrAB mutant growth effects, primary screen, E. coli filamentation inducers, strain DRC39, OD650, 48 h (AID 1179);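 also: screen aims at cell division blockers that make cells filament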; settings: E. coli DRC39 delta-acrAB growth, higher = more signal, called active from +8 up or from −8 down
[9] = RPMI8226 myeloma cell viability, profiling panel, resazurin fluorescence, basal, 24 h, PK04 Diversity Set (AID 1180); settings: higher = more signal;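 also: RPMI8826 multiple myeloma cell line at 5000 cells per well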
[10] = biological target: E3 ubiquitin-protein ligase XIAP (Homo sapiens) (UniProt P98170); assay: XIAP binders, primary screen, biophysical, small-molecule microarray, fluorescence 635 nm (AID 1181); settings: small-molecule microarray binding, higher = more signal;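 also: score merges 667 nm emission and signal to noise over triplicate slides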
[11] = system: XIP peptide (Xip251-270) binding; assay: small-molecule binders of XIP peptide, primary screen, biochemical, small-molecule microarray, fluorescence 635/667 nm, 0.1 µg/mL protein (AID 1182); settings: fluorescent protein binding, 635 nm, higher = more signal, called active from +8 up or from −8 down
[12] = system: XIP peptide (Xip251-270); assay: small-molecule binders of XIP peptide, primary screen, biochemical, small-molecule microarray, fluorescence 635/667 nm, 0.5 µg/mL protein (AID 1183); settings: small-molecule microarray binding, fluorescence 635 nm; higher = more signal
[13] = Plasmodium falciparum growth inhibition, primary screen, strain 3D7, DAPI fluorescence, 100 nL (AID 1184);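 also: parasites grown inside human red blood cells in medium with human serum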; settings: P. falciparum 3D7 growth, 3 d, higher = more signal
[14] = biological target: Homeobox protein Hox-A13 (Mus musculus) (UniProt Q62424); assay: inhibitors of HoxA13-DNA binding, primary screen, biochemical, fluorescence polarization, labeled oligonucleotide (AID 1185); settings: 15 min, higher = more signal, called active from +8 up or from −8 down
[15] = inhibitors of hydroxyurea-induced Chk1 phosphorylation, primary screen, imaging, HeLa, phospho-Chk1 antibody, percent positive cells (AID 1186); settings: hydroxyurea-induced phospho-Chk1 immunofluorescence imaging, higher = more signal
[16] = inhibitors of hydroxyurea-induced Chk1 phosphorylation, primary screen, imaging, HeLa, phospho-Chk1 nuclear intensity (AID 1187); settings: hydroxyurea-induced phospho-Chk1 immunofluorescence imaging, higher = more signal

Sequence of Homeobox protein Hox-A13 (Mus musculus) (Q62424 whole entry, looked up): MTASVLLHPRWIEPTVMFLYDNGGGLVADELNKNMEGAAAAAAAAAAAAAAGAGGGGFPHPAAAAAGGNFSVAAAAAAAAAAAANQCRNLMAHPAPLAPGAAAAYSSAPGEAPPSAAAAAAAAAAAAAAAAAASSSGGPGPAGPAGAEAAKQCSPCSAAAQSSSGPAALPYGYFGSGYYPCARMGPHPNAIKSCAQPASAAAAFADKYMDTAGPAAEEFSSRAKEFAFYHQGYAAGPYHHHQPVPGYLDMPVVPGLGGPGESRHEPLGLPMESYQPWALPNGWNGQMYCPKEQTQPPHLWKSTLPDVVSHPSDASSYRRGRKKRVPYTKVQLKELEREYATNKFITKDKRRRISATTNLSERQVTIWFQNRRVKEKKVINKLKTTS
Sequence of Dihydroorotate dehydrogenase (quinone), mitochondrial (Plasmodium falciparum (isolate 3D7)) (Q08210 whole entry, looked up): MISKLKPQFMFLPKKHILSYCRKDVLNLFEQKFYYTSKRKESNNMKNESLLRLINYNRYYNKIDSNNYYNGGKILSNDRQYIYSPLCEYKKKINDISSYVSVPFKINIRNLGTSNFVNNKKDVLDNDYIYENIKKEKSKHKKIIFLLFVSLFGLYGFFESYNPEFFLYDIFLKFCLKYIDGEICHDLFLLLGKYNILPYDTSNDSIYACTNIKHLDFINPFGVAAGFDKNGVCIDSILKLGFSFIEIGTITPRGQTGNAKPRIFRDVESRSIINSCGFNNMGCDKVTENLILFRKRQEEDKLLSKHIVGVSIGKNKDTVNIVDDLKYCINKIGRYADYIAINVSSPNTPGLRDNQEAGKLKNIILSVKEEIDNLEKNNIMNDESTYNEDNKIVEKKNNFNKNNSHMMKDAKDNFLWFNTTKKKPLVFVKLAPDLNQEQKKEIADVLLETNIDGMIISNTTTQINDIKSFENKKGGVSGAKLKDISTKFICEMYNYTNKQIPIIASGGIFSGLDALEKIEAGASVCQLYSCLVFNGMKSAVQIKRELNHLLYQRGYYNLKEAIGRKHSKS
Sequence of E3 ubiquitin-protein ligase XIAP (Homo sapiens) (P98170 whole entry, looked up): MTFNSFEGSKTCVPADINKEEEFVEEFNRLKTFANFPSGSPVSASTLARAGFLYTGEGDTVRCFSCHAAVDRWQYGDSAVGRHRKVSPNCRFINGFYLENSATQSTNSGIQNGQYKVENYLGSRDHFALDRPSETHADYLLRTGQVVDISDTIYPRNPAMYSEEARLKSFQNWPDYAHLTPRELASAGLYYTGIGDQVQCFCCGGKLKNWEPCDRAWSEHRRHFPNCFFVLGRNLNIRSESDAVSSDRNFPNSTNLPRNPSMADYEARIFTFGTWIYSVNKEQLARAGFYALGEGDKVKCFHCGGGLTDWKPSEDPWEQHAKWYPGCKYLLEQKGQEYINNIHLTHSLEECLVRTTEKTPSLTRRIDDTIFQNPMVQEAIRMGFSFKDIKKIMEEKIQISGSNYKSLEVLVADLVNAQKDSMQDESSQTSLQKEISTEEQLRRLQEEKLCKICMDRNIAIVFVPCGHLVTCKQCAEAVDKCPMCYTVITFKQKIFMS

| SMILES | z-score [1] | z-score [2] | z-score [3] | composite z-score [4] | z-score [5] | z-score [6] | z-score [7] | z-score [8] | z-score [9] | composite z-score [10] | composite z-score [11] | composite z-score [12] | z-score [13] | z-score [14] | z-score [15] | z-score [16] |
| --- | --- | --- | --- | --- | --- | --- | --- | --- | --- | --- | --- | --- | --- | --- | --- | --- |
| O=C1C[C@@](C(=O)NCc2ccccc2)(c2ccc([N+](=O)[O-])cc2)[C@@H](c2ccc(CO)cc2)N1C1CCCCC1 | -0.563 | -0.517 (inactive) | -0.163 (inactive) | -1.58 (inactive) | -0.0654 (inactive) | -1.02 (inactive) | 0.639 (inactive) | 1.46 (inactive) | -0.0381 | -0.031 | 0.58 (inactive) | 0.607 | 0.469 | -2.95 (inactive) | -0.53 (inactive) | -0.0661 (inactive) |
| CCCCC(O)C1C=CC2C(=O)N(c3ccccc3)C(=O)C2N1Nc1ccc([N+](=O)[O-])cc1 (stereo not given) | 0.172 | -0.485 (inactive) | 0.519 (inactive) | 0.0188 (inactive) | 1.03 (inactive) | -0.385 (inactive) | 0.356 (inactive) | 0.282 (inactive) | -0.354 | -0.156 | 0.0204 (inactive) | 0.598 | -0.496 | -4.62 (inactive) | 0.391 (inactive) | 0.501 (inactive) |
| CC(C)C(O)C1C=CC2C(=O)NC(=O)C2N1Nc1ccccn1 (stereo not given) | -0.984 | 0.754 (inactive) | -1.69 (inactive) | 0.48 (inactive) | 0.612 (inactive) | 0.696 (inactive) | -1.03 (inactive) | 0.125 (inactive) | -1.23 | 0.106 | 0.163 (inactive) | 0.943 | 0.17 | -3.11 (inactive) | -0.446 (inactive) | -0.67 (inactive) |
| CC1CC/C=C\[C@H]2OC34C=CCN(CCN5CCOCC5)C(=O)[C@H]3N(CCCO)C(=O)[C@@H]4C2C(=O)O1 (stereo not given in full) | -0.505 | 0.356 (inactive) | -0.431 (inactive) | 0.199 (inactive) | 0.233 (inactive) | 0.296 (inactive) | -0.47 (inactive) | -0.496 (inactive) | -0.479 | 0.158 | 0.537 (inactive) | -0.868 | -0.246 | -6.46 (inactive) | 0.58 (inactive) | 0.667 (inactive) |
| COc1ccc([Si](C)(C)[C@H]2[C@H](CC(=O)N3Cc4ccccc4C[C@H]3CO)O[C@@]3(C(=O)N(C)c4c(Br)cc(C)cc43)[C@@H]2C)cc1 | -4.15 | 0.915 (inactive) | -6.33 (inactive) | 0.973 (inactive) | 1.72 (inactive) | 3.17 (inactive) | -0.652 (inactive) | -0.984 (inactive) | -6.22 | -0.134 | 0.0621 (inactive) | 0.445 | -2.61 | -4.14 (inactive) | 0.18 (inactive) | -0.569 (inactive) |
